Tgondii IFNg – blocks Toxoplasma gondii growth in the presence of IFN-gamma; Toxoplasma gondii growth in IFN-gamma-treated host cells; stronger effect = lower value; activity change, negative = inhibition, % (concentration not given with the values); hit rate 3.8% among 69,000; AID 1259416; in the data active means activity change below about -70%, passing the limit was not always enough;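 further: host cells are HeLa cells infected with Toxoplasma gondii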
An asterisk follows results filed as active; i = inactive; ! = not active in a repeat. Only a selection was taken, and hits are over-represented in it overall.

SMILES | Tgondii IFNg
CN(C)CC1(O)CCCN(Cc2ccccc2OCC(=O)O)CC1 (stereo not drawn) | -13
CCOc1ccsc1C(=O)N1C[C@@H]2[C@H](C1)OC[C@@H]2c1nnc(C)o1 | -35
O=C(O)CC1CC2(CCN(C(=O)Cc3cccnc3)CC2)Oc2ccccc21 (stereo not drawn) | 5
CC(C)COCC1CN(Cc2ccc3c(c2)OCO3)Cc2cncn2C1 (stereo not drawn) | 0
Fc1cnc(N2CCC3(CCCN(c4nncs4)C3)C2)nc1 (stereo not drawn) | -67
CCn1c(-c2cc(NC(=O)c3cncc(Br)c3)n[nH]2)cc2c(OC)cccc21 | -97*
Cc1oc(C2CCN(C(=O)c3cccnc3)CC2)nc1C(=O)N1CCSCC1 | 8
Cc1noc(C)c1C(=O)OCc1ccc(-c2ccc(F)cc2F)o1 | 28
OC1CCN(c2ccnc(N3CCN(C/C=C/c4ccccc4)CC3)n2)CC1 | -3
CC(C)c1nc2cc(-c3ccc(S(C)(=O)=O)cc3)ccc2o1 | 127
COc1ccc(S(=O)(=O)N2CC3(CN(C(=O)CN(C)C)[C@@H](CO)c4c3c3ccc(OC)cc3n4C)C2)cc1 | -28
COc1ccc(CC(=O)N2CCc3c([nH]c4ccccc34)C2c2ccc(SC)cc2)cc1 (stereo not drawn) | 299
CCCCOc1c(C(=O)c2c(F)cc(C)cc2F)cnc2n[nH]cc12 | -92*
CCS(=O)(=O)N1Cc2nccn2CC(COc2cccnc2)C1 (stereo not drawn) | 10
Cc1ccc(C)c(-c2coc(-c3ccc(NC(=O)Nc4ccc5c(c4)OCCO5)cc3)n2)c1 | 152
CS(=O)(=O)NC[C@@]12COC[C@H]1CN(C(=O)COC1CCCC1)C2 | 8
O=C(CS(=O)(=O)Cc1ccccc1)NCc1ccc2c(c1)OCO2 | -3
c1ccc(-c2ncc3c(n2)C2(CCN(c4ncccn4)C2)COC3)cc1 (stereo not drawn) | -10
CC(C)CN1C[C@H]2[C@@H](C(=O)NCc3ccccc3)CCS(=O)(=O)[C@H]2C1 | 30
NC(=O)N1Cc2nccn2CC(COc2cccnc2)C1 (stereo not drawn) | -100*
CCS(=O)(=O)N1CCc2nc(-c3cccc(F)c3)nc(NC3CC3)c2C1 | -35
Cc1nccc(-c2cccc(NC3CCN(c4ccc5c(c4)OCCO5)CC3)c2)n1 | 247
O=C(c1cc(C(F)(F)F)cc(C(F)(F)F)c1)N1CC=CCC1 | 22
Cc1onc(-c2ccccc2Cl)c1C(=O)Nc1sc2c(c1C#N)CCC2 | 42
CNS(=O)(=O)c1ccc(CN2CCN(Cc3cccc(F)c3)CC2)cc1 | -3
SMILES | Tgondii IFNg
CC(C)NC(=O)N1Cc2nccn2CC(COc2cccnc2)C1 (stereo not drawn) | 9
CCN1c2cc(C)ccc2-n2cccc2C12CCN(S(=O)(=O)c1ccc(OC)cc1)CC2 | -91*
Cc1ccc(CNC(=O)Cn2ncc3c(N4CCC(C)CC4)ncnc32)cc1 | -94*
CCCCOc1ccc(CNC(=O)Cn2ncc3c(N4CCCCCC4)ncnc32)cc1 | -99*
CCOC(=O)[C@@]12CC=CCN(C(=O)Cc3cccs3)[C@@H]1CCC2 | 24
Cc1ccc(-c2nc(Cn3nnc(-c4nc(-c5ccc(OC(F)(F)F)cc5)no4)c3C)c(C)o2)cc1 | -38
Cc1cccc(CC(=O)NCCc2sc(-c3ccc(F)cc3)nc2C)c1 | -15
COc1c(O[C@@H]2O[C@H](CO)[C@@H](O)[C@H](O)[C@H]2O)cc2c(c1OC)-c1ccc(SC)c(=O)cc1[C@@H](NC(C)=O)CC2 | 12
CCn1c(C2CCCN(C(=O)c3cnnn3-c3ccccc3)C2)nn(C)c1=O (stereo not drawn) | -63
Cc1cccc(NC(=O)Cn2ncc3c(N4CCC(C)CC4)ncnc32)c1 | 132
Cc1ccsc1C(=O)N1CCCn2nnc(COCC3CC3)c2C1 | 4
CC(C)(C)C1CCc2[nH]nc(C(=O)Nc3ccccc3OCc3ccccn3)c2C1 (stereo not drawn) | -79*
COC(=O)c1ccc(CSc2n[nH]c(-c3ccncc3)n2)o1 | -19
Cc1nc(C)c(C(=O)N2CCc3nnc(C4CCCCN4C)n3CC2)s1 (stereo not drawn) | 2
Fc1ccc(CN(Cc2ccncc2)CC2CCCO2)cc1 (stereo not drawn) | 4
Cc1ccc2[nH]nc(C(=O)N3CCCC3c3ccc(Cc4ccccc4F)cn3)c2c1 (stereo not drawn) | -105*
CN1CCN(C(=O)Cn2cc(C(=O)Nc3ccc(F)cc3)ccc2=O)C(c2ccccc2)C1 (stereo not drawn) | 13
O=S1(=O)Cc2cnc(NCC3CC3)nc2[C@H]2CN(Cc3ccc(F)cc3)C[C@@H]21 | -7
O=C(N(c1ccccc1)c1ccc(F)cc1)C12CC3CC(CC(C3)C1)C2 | -83*
CCSc1ncc(-c2nccn2-c2ccc(-c3n[nH]c(C)n3)cc2)cn1 | 5
CO[C@@H]1CN(C)C(=O)c2cc(NC(=O)c3ccc(Oc4ccccc4)cc3)ccc2OC[C@H](C)NC[C@@H]1C | -97*
O=S(=O)(c1ccccc1)N1CCN(CC(O)COc2ccc3ccccc3c2)CC1 (stereo not drawn) | -83*
COc1cc([C@@H]2c3cc4c(cc3[C@H](O)[C@H]3COC(=O)[C@H]23)OCO4)cc(OC)c1OC | -76*!
CCCN1C[C@H](C)[C@@H](OC)CN(C)C(=O)c2cc(NC(=O)C3CCC3)ccc2OC[C@@H]1C | 7
CN(C)S(=O)(=O)c1ccc2c(c1)cc(C(=O)NC1CCCC1)n2Cc1ccncc1 | 133
SMILES | Tgondii IFNg
O=C(O)COCCN1CCN(C(c2ccccc2)c2ccc(Cl)cc2)CC1 (stereo not drawn) | 18
COc1ccc(C)cc1NC(=O)C(=O)NCCc1sc(-c2ccc(C)cc2)nc1C | 239
O=C(CCc1ccccc1)N1CCCC(c2nnc(-c3ccccn3)o2)C1 (stereo not drawn) | 30
CC(C)CCC(=O)N1C[C@@H]2c3nc(N(C)C)ncc3CS(=O)(=O)[C@H]2C1 | -6
COCCC(=O)N1CCc2nc(N3CCOCC3)nc(NC(C)C)c2C1 | 31
COC(C)c1ccc(-c2cc(C(=O)N3CCCCC3)ccn2)cc1 (stereo not drawn) | -41
Cc1nc2ccc(-n3ccnc3-c3ccncc3)cc2[nH]1 | -5
CN(Cc1ccccc1C(F)(F)F)C(=O)c1ncc[nH]1 | -8
Cc1cnn(Cc2nc(-c3ccc(NC(=O)CCc4ccccc4)cc3)oc2C)c1 | -84*
CCc1cccc(NC(=O)Cn2c(=O)cc(C(=O)N3CCc4ccccc4C3)c3ccccc32)c1 | -37
Cc1cnc(N2CCC3(CC2)CC(N2CCOCC2)CO3)nc1 (stereo not drawn) | -5
CCc1ccccc1NC(=O)c1nnn(Cc2nc(-c3cc(Br)ccc3OC)oc2C)c1C | 55
COc1ccc(S(=O)(=O)N2Cc3nc(CN(C)C)oc3C2)cc1 | 12
COC(=O)C1=C(C)NC(C)=C(C(=O)NCCCN2CCC(c3ccccc3)(c3ccccc3)CC2)C1c1ccc([N+](=O)[O-])cc1 (stereo not drawn) | -76*
Cc1ccc(CNC(=O)Cn2ncc3c(N4CCCC4)ncnc32)cc1 | 44
NC(=O)NCC(=O)N1CCOC(Cc2ccccc2Cl)C1 (stereo not drawn) | 1
CCN(Cc1ccccc1)C(=O)CN1C(=O)CCc2cc(S(=O)(=O)N3CCC(C)CC3)ccc21 | -45
CCCCN(Cc1ccco1)C(=O)c1cc(F)ccc1OC | -1
N#CCN1CCC2(CC1)CC(=O)N(c1cccnc1)c1ccccc12 | 92
CCOc1ccc(-c2nc(Cn3nnc(C(=O)Nc4ccccc4F)c3C)c(C)o2)cc1 | 26
COc1ccc(-c2nc(C)c(CCNC(=O)c3ccccc3)s2)cc1 | i

High-throughput results: PubChem, Broad Institute
